Assay outcomes as filed in PubChem.
D1 agonist: agonists of human D1 dopamine receptor; P21728; HEK293 T-REx D1 cells, calcium flux, agonist mode; activation, % at 2 µM; AID 504660; actives 1% (n = 360,000); in the data active = activation above about 30%; also: 0% is about no effect
Target sequence (P21728 whole entry, looked up): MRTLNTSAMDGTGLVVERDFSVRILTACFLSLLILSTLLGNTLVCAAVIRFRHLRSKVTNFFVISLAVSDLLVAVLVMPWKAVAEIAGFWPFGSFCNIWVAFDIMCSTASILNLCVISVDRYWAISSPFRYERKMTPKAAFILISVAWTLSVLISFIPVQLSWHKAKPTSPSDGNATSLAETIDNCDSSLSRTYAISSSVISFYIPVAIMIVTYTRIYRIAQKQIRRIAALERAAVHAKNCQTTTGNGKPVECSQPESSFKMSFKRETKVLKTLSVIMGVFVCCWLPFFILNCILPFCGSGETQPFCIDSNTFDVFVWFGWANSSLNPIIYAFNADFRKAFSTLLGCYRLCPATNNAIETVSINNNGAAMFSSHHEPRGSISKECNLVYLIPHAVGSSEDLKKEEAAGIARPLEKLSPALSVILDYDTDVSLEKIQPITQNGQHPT
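Tetracycline-induced HEK293 TREx D1 cells, force-coupled to calcium signalling, were dye-loaded with a no-wash calcium kit. Compound was pin-added after a 10 s baseline. Fluorescence was read kinetically at 1 cycle/s for 180 s, with calcium rises flagged as agonism.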
DRD3 antagonist: D3 dopamine receptor (human) antagonism | P35462 | D3R cells, DiscoveRx beta-arrestin luminescence, antagonist mode; active compounds read low | max response, negative = inhibition, % | actives 2.5% (n = 360,000); in the data active = max response below about -50%; also: % is scaled to controls: 0 for no effect and ±100 for the full control effect
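Cells expressing the human receptor were seeded at 1500 cells/well, incubated overnight at 37 degrees C in 5% CO2, then exposed to library compounds with dopamine controls for 90 minutes at 37 degrees C before luminescent detection.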
D1 antag: blocks dopamine activation of the human D1 receptor; activity change, negative = inhibition, % at 10 µM; actives 3.2% (n = 360,000); P21728; HEK293 TREx D1 cells, calcium flux, dopamine EC80; active compounds read low; in the data active = activity change below about -30%; also: % is scaled to controls: 0 for no effect and ±100 for the full control effect
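Calcium flux readout: force-coupled, inducible Hek293 Trex D1 line, cells induced overnight at 30 C with tetracycline, dye-loaded 30–90 min at RT. Antagonism scored against EC80 dopamine challenge given 180 s after compound.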
D1 potentiator: potentiators of human D1 dopamine receptor; P21728; HEK293 TREx D1 cells, calcium flux, dopamine EC20 potentiation; potentiation, % at 10 µM; actives 0.036% (n = 360,000); in the data active = potentiation above about 30%; also: 0% is about no effect
DRD3 agonist: activates the human D3 dopamine receptor. D3R DiscoveRx beta-arrestin cells, luminescence, 90 min. max activation, %. actives 0.58% (n = 410,000). AID 652048; in the data active = max activation above about 30%; also: 0% is about no effect
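Agonist mode: compounds and dopamine controls were applied to plated cells for 90 min at 37 degrees C after an overnight attachment at 1500 cells/well. Luminescent read-out followed 30 - 60 minutes at room temperature with DiscoveRx detection reagent.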
The depositor's hits bear a star; u = inconclusive; x = no result shown; ! = a repeat was not active. Most compounds without a hit are left out; they make up all but 6% or so of the library.

SMILES | D1 agonist | DRD3 antagonist | D1 antag | D1 potentiator | DRD3 agonist
CC(C)C[C@H]1C(=O)N2CCC[C@H]2[C@]2(O)O[C@](NC(=O)[C@@H]3C=C4c5cccc6[nH]c(Br)c(c56)C[C@H]4N(C)C3)(C(C)C)C(=O)N12 | x | x | x | x | 39*
CCOc1ccc2ccccc2c1C(=O)N[C@@H]1C(=O)N2[C@@H]1SC(C)(C)[C@@H]2C(=O)O | -2 | 105 | -11 | -3 | 49*!
Cc1ccc(CCNC(=O)c2cc3c(=O)oc4ccccc4c3s2)cc1 | 0 | x | -9 | 0 | 3
COc1ccc(CNC(=O)C2CC(c3ccc(OC)cc3)=NO2)cc1 (configuration not stated) | 5 | -11 | -7 | -4 | -6
CCCCN1CCNC[C@H]1Cc1ccc(O)cc1 | 1 | -92* | 12 | 9 | -10
CCCNC(=O)C1CC(c2ccc(C(F)(F)F)cc2)=NO1 (configuration not stated) | 16 | -14 | -3 | -5 | 38*
Cc1ccc(C2CC(c3ccccc3)=NN2C(=S)Nc2ccccc2)o1 (configuration not stated) | 7 | -51* | -3 | 0 | -3
CN1CCC(=C2c3ccccc3CCc3cccnc32)CC1 | x | x | x | x | -25
COc1ccc(N)c2c1C(=O)c1ccccc1C2=O | 3 | u | -2 | 4 | -15
COc1cc(NC(=O)CCNS(=O)(=O)c2ccc3c(c2)CCN3C(=O)C2CC2)cc(OC)c1 | 0 | x | 4 | -4 | -6
Cc1ccc(C(=O)NC(=S)Nc2cccc(NC(=O)c3ccccc3)c2)cc1[N+](=O)[O-] | 4 | -68* | -10 | -11 | -8
Cc1cc2c(s1)c1cnn(Cc3cc(C(F)(F)F)cc(Cl)c3F)c(=O)c1n2C | 6 | x | -35* | -5 | x
O=[N+]([O-])c1cnc(Nc2ccccc2)nc1Nc1ccccc1 | 4 | -83* | -11 | -5 | 4
Cc1cc(NS(=O)(=O)c2ccc(Nc3nc(-c4ccc(O)cc4)cs3)cc2)no1 | 0 | 3 | 6 | -2 | 2
CCOc1ccc(NC(=O)C2CCCN(S(=O)(=O)c3ccc(Br)s3)C2)cc1 (configuration not stated) | -1 | x | -12 | -2 | 7
COCCNC(=S)NC1CC2CCCC(C1)N2Cc1cccs1 (configuration not stated) | -1 | u | 2 | -4 | -39
CC(C)=CCN1CCN(CCC2=C(C)CCCC2(C)C)CC1CCO (configuration not stated) | 1 | -90* | 4 | -8 | -14
CN(C)c1ccc(CNc2nc(-c3ccco3)nn2S(C)(=O)=O)cc1 | 2 | x | 17 | -1 | -4
O=C(NCCc1ccccn1)c1ccc(OC2CCN(CCc3ccccc3)CC2)cc1 | 7 | -62* | -25 | -7 | -28
Cc1ccc(/C=N/N(C)C2=NS(=O)(=O)c3ccccc32)o1 | 2 | x | -43* | -3 | x
CCOC(=O)N1CCc2c(sc3c2c(=O)n(CCc2ccccc2)c(=O)n3Cc2ccc(F)cc2)C1 | 9 | x | -23 | -3 | -6
O=C(Cc1csc2nc(-c3ccc(F)cc3)cn12)NCc1ccccc1 | -1 | x | 5 | 1 | 4
COc1ccccc1NC(=O)CSc1nc2ccccc2cc1Cc1ccccc1 | 6 | 7 | -33* | -3 | -5
CCc1nc2ccc(C(=O)NCCc3ccccn3)cn2c1N(CC)Cc1cccc(Br)c1 | x | 32 | x | x | -3
C=CCc1cccc(Cl)c1OCCCNC1CCCC1 | 14 | -89* | 31 | 2 | -9
SMILES | D1 agonist | DRD3 antagonist | D1 antag | D1 potentiator | DRD3 agonist
CCOC(=O)c1c(CN2CCCCC2)n(C)c2cc(Br)c(O)cc12 | 3 | -87* | -9 | -1 | -59
COc1cccc(-c2oc3ccc(C)cc3c(=O)c2O)c1 | 61* | x | 2 | -4 | 24
COc1ccc(C2Nc3ccccc3C(=O)N2Cc2ccccc2)cc1OC (configuration not stated) | x | 15 | x | x | -2
CC(=O)NNC(=O)CCC(=O)Nc1ccccc1 | 1 | -80* | -1 | 0 | 2
COC(=O)C1=C(C(=O)OC)SC2(S1)C(C(=O)OC)=C(C(=O)OC)SC1=C2c2cc(C)cc(C)c2NC1(C)C | 0 | -78* | -5 | 3 | -6
O=S(=O)(c1ccc(Oc2ccc(S(=O)(=O)N(CCO)CCO)cc2)cc1)N(CCO)CCO | -2 | 14 | -15 | -1 | 1
CCN(CC)C(=O)CSc1nnc(-c2cccs2)n1Cc1ccco1 | 3 | 10 | -32* | -6 | -2
CCNC(=S)NC1CC2CCCC(C1)N2CCc1ccccc1 (configuration not stated) | 3 | 0 | -8 | 2 | -1
CCN1CCN(C(C(=O)NC2CCCCC2)c2ccc(Cl)cc2)CC1 (configuration not stated) | 4 | -60* | -3 | -4 | -9
OCCC1CN(Cc2cccs2)CCN1Cc1ccccc1 (configuration not stated) | 0 | -24 | -2 | -5 | -19
c1ccc(OCCCCN2CCCCC2)cc1 | 4 | u | 1 | 0 | -7
S=C1NC[C@H](Cc2ccccc2)N1CC1CCN(CCCCc2ccccc2)CC1 | x | -93* | x | x | -41
CCn1cc(CN2CCC(n3nccc3NC(=O)C3CCCC3)CC2)cn1 | 1 | 15 | -52* | -3 | 1
Cc1cn([C@H]2C[C@H](O)[C@@H](CNC(=O)[C@H]3CCC(=O)N3)O2)c(=O)[nH]c1=O | x | -4 | x | x | -5
COc1ccc2cc([C@@H](C)C(=O)O)ccc2c1 | -1 | -28 | 9 | -5 | -13
Cc1ccc(NC(=O)Cn2nnc(-c3nc(-c4ccc(Cl)cc4)no3)c2N)cc1C | 0 | x | 13 | -1 | -11
Cc1ccc(CNS(=O)(=O)c2ccc(-c3cnc(C4CC4)o3)cc2)cc1 | 9 | 2 | -27 | -5 | 8
O=C(c1ccc(F)cc1)N1CCC(c2nc(-c3ccc(S(=O)(=O)N4CCCC4)cc3)no2)CC1 | -1 | x | -11 | 2 | 5
C[N+]1(C)CCN(CC(O)(c2ccccc2)C2CCCCC2)CC1 (configuration not stated) | x | x | x | x | -29
CC(O)CNCCCOc1ccc(Cl)cc1C(C)(C)C (configuration not stated) | 9 | -53* | 13 | 11 | -14
CC(C)CN(C(=O)CN(C)C(=O)Cc1c(F)cccc1Cl)c1c(N)n(CC(C)C)c(=O)[nH]c1=O | x | -21 | x | x | -4
COc1ccc(C)c(-n2c(=O)n(Cc3ccccc3)c(=O)c3[nH]cnc32)c1 | 1 | -97* | -16 | -1 | -29
Cc1ccc2c(CN3CCN(C(=O)c4ccc(F)cc4)CC3)cc(=O)oc2c1 | -1 | x | 1 | 0 | -13
C=CCNC(=O)c1onc(CSc2ccc(F)c(F)c2)c1C(=O)O | 31* | 18 | 136 | 1 | 4
O=C(COC(=O)c1ccccc1Nc1ccccc1)Nc1ccccc1 | 1 | 10 | -2 | -1 | 1
CCOC(=O)[C@]12CCC=C1N(Cc1ccccc1)C(=O)[C@H](CC(=O)NCc1cccc(C(F)(F)F)c1)C2 | x | -6 | x | x | -6
